# From PubChem BioAssay (Tox21)
# Inconclusive results are not listed. Entries that show only a call come without a potency. Where a structure was tested more than once in an assay, its records may differ in their call. Active and inactive are the calls of the source. The call rests on the fitted dose curve; in most records, active means well fitted curve in the direction sought with a large enough effect in the repeat runs; inconclusive means weak or mixed curves; inactive means no such curve, though single readings can be large; an effect the other way counts as inactive or inconclusive.
# Legend:
# [1] = qHTS RealTime-Glo MT Cell Viability Assay in HEK293 cells - 16 hour (AID 1224872); further: nearly all actives have a fitted effect of over 50% in size; further: potency means the concentration at half of the fitted maximal effect
# Summary of the method: (§1)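 Luminescence generated by NanoLuc from substrate produced by living HEK293 cells served as the viability signal. Each value reflects the reading at its stated time point during continuous 40 h compound exposure at 37 C.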
# [2] = qHTS RealTime-Glo MT Cell Viability Assay in HepG2 cells - 8 hour (AID 1224873); further: nearly all actives have a fitted effect of over 55% in size
# Summary of the method: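 HepG2 cells mixed with RealTime-Glo MT reagents (NanoLuc plus cell-permeant prosubstrate) were seeded at 600 cells/well, incubated 5 h at 37 C/5% CO2, then pinned with compounds in DMSO; nonlytic luminescence tracked viability during 40 h treatment.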
# [3] = A CellTox Green Cytotoxicity Assay to monitor cytotoxicity in HEK293 cells - 24 hour (AID 1224875); further: series mostly up to about 77 µM; nearly all actives have a fitted effect of over 45% in size
# Summary of the method: (§2)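 Real-time, in one plate: 600 HEK293 cells/well with dead-cell DNA dye, pinned compound after 5 h, 37 C incubation over 40 h; viable cells give no appreciable fluorescence.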
# [4] = A CellTox Green Cytotoxicity Assay to monitor cytotoxicity in HepG2 cells - 16 hour (AID 1224876); further: nearly all actives have a fitted effect of over 45% in size
# Summary of the method: (§3)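 Cytotoxicity was tracked as dead-cell DNA fluorescence in HepG2 cells treated with test compounds at 37 C; each time-point value comes from one kinetic series spanning 0, 8, 16, 24, 32 and 40 h.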
# [5] = qHTS RealTime-Glo MT Cell Viability Assay in HepG2 cells - 32 hour (AID 1224877); further: nearly all actives have a fitted effect of over 55% in size
# Summary of the method: (§4)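 Tox21 10K library screened in qHTS format on HepG2 cells carrying RealTime-Glo reagents. Compounds were added after a 5 h preincubation, and the luminescent signal from continuous culture was measured repeatedly during 40 h treatment.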
# [6] = A CellTox Green Cytotoxicity Assay to monitor cytotoxicity in HepG2 cells - 24 hour (AID 1224878); further: nearly all actives have a fitted effect of over 45% in size
# Summary of the method: as §3
# [7] = A CellTox Green Cytotoxicity Assay to monitor cytotoxicity in HepG2 cells - 40 hour (AID 1224879); further: nearly all actives have a fitted effect of over 40% in size
# Summary of the method: as §3
# [8] = qHTS RealTime-Glo MT Cell Viability Assay in HEK293 cells - 0 hour (AID 1224880); further: top concentration of the series differs between compounds; nearly all actives have a fitted effect of over 45% in size
# Summary of the method: (§5)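 Kinetic, non-lysing viability readout. Seed HEK293 (600/well) with reagent, incubate 5 h at 37 C/5% CO2, pin 23 nL compound in DMSO, incubate at 37 C, read luminescence at 0, 8, 16, 24, 32, 40 h.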
# [9] = A CellTox Green Cytotoxicity Assay to monitor cytotoxicity in HEK293 cells - 32 hour (AID 1224881); further: nearly all actives have a fitted effect of over 40% in size; further: potency means the concentration at half of the fitted maximal effect
# Summary of the method: as §2
# [10] = A CellTox Green Cytotoxicity Assay to monitor cytotoxicity in HepG2 cells - 0 hour (AID 1224882); further: nearly all actives have a fitted effect of over 35% in size
# Summary of the method: as §3
# [11] = A CellTox Green Cytotoxicity Assay to monitor cytotoxicity in HepG2 cells - 32 hour (AID 1224883); further: nearly all actives have a fitted effect of over 50% in size
# Summary of the method: as §3
# [12] = A CellTox Green Cytotoxicity Assay to monitor cytotoxicity in HEK293 cells - 8 hour (AID 1224884); further: nearly all actives have a fitted effect of over 35% in size
# Summary of the method: as §2
# [13] = qHTS RealTime-Glo MT Cell Viability Assay in HepG2 cells - 16 hour (AID 1224885); further: nearly all actives have a fitted effect of over 50% in size
# Summary of the method: as §4
# [14] = qHTS RealTime-Glo MT Cell Viability Assay in HEK293 cells - 24 hour (AID 1224886); further: nearly all actives have a fitted effect of over 50% in size; further: potency means the concentration at half of the fitted maximal effect
# Summary of the method: as §1
# [15] = qHTS RealTime-Glo MT Cell Viability Assay in HEK293 cells - 8 hour (AID 1224887); further: nearly all actives have a fitted effect of over 50% in size; further: potency means the concentration at half of the fitted maximal effect
# Summary of the method: as §5
# [16] = A CellTox Green Cytotoxicity Assay to monitor cytotoxicity in HEK293 cells - 16 hour (AID 1224888); further: nearly all actives have a fitted effect of over 35% in size
# Summary of the method: as §2
# [17] = qHTS RealTime-Glo MT Cell Viability Assay in HepG2 cells - 0 hour (AID 1224889); further: nearly all actives have a fitted effect of over 50% in size
# Summary of the method: as §4
# [18] = A CellTox Green Cytotoxicity Assay to monitor cytotoxicity in HepG2 cells - 8 hour (AID 1224890); further: nearly all actives have a fitted effect of over 45% in size
# Summary of the method: as §3
# [19] = qHTS assay to identify small molecule antagonists of the estrogen receptor alpha (ER-alpha) signaling pathway using the BG1 cell line in the presence of 0.1 nM 17-beta-estradiol - cell viability counter screen (AID 1259241); further: nearly all actives have a fitted effect of over 40% in size
# Summary of the method: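 Cytotoxicity counter-screen: live-cell protease activity measured by fluorescence (30 min reagent step) in the same wells. Cells were VM7Luc4E2 with endogenous ER-alpha and ERE-driven luciferase, treated 22 hr at 37C alongside 0.1 nM 17beta-estradiol final.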
# [20] = qHTS RealTime-Glo MT Cell Viability Assay in HEK293 cells - 40 hour (AID 1224874); settings: RealTime-Glo luminescence; max response: stronger effect = lower value; further: nearly all actives have a fitted effect of over 50% in size
# Summary of the method: as §5
Compound,Potency [1],outcome [2],Potency [3],Potency [4],Potency [5],Potency [6],Potency [7],outcome [8],Potency [9],outcome [10],Potency [11],Potency [12],Potency [13],Potency [14],Potency [15],Potency [16],outcome [17],Potency [18],outcome [19],max response [20]
[O-][Br+2]([O-])O,inactive,inactive,inactive,inactive,inactive,inactive,inactive,inactive,inactive,inactive,inactive,inactive,inactive,inactive,inactive,inactive,inactive,inactive,inactive,
O=C(O)C(F)(F)C(F)(F)C(F)(F)C(F)(F)C(F)(F)C(F)(F)F,inactive,inactive,inactive,inactive,inactive,inactive,inactive,inactive,inactive,inactive,inactive,inactive,inactive,inactive,inactive,inactive,inactive,inactive,inactive,
C=C1CC[C@@]2(O)[C@H]3Cc4ccc(O)c5c4[C@@]2(CCN3CC2CC2)[C@H]1O5,inactive,inactive,inactive,inactive,inactive,inactive,inactive,inactive,inactive,inactive,inactive,inactive,inactive,inactive,inactive,,inactive,inactive,inactive,
Cc1ccc(-c2nc3ccc(C)cn3c2CC(=O)N(C)C)cc1,inactive,inactive,inactive,inactive,inactive,inactive,inactive,inactive,inactive,inactive,inactive,inactive,inactive,,inactive,inactive,,inactive,inactive,
CC[C@H](O)C(C[C@H](C)N(C)C)(c1ccccc1)c1ccccc1,inactive,inactive,inactive,inactive,inactive,inactive,inactive,inactive,inactive,inactive,inactive,inactive,inactive,,inactive,inactive,inactive,inactive,,
OP(O)c1ccccc1,inactive,inactive,inactive,inactive,inactive,inactive,inactive,inactive,inactive,inactive,inactive,inactive,inactive,inactive,inactive,inactive,inactive,inactive,inactive,
ClC1=C(Cl)C2(Cl)C(CBr)CC1(Cl)C2(Cl)Cl (stereo unspecified),43.6 µM (active) and inactive,inactive,,inactive,inactive,inactive,inactive,inactive,54.9 µM (active) and inactive,inactive,inactive,inactive,inactive,49 µM (active) and inactive,43.6 µM (active) and inactive,,,inactive,inactive,-5.43% (inactive)
C/C=C/CC#N,inactive,inactive,,inactive,inactive,,inactive,inactive,,inactive,inactive,,inactive,inactive,inactive,,inactive,inactive,inactive,9.52% (inactive)
COc1ccccc1OC,inactive,inactive,inactive,inactive,inactive,inactive,inactive,inactive,inactive,,inactive,inactive,,inactive,,inactive,inactive,inactive,inactive,
CCN(CC)CCOC(=O)C(O)(c1ccccc1)c1ccccc1,inactive,inactive,inactive,inactive,inactive,inactive,inactive,inactive,inactive,inactive,inactive,inactive,inactive,inactive,inactive,inactive,inactive,inactive,inactive,
ClCCCCl,inactive,inactive,inactive,inactive,inactive,inactive,inactive,inactive,inactive,inactive,inactive,inactive,inactive,inactive,inactive,inactive,inactive,inactive,inactive,
O=[N+]([O-])c1cccc(CCl)c1,inactive,inactive,inactive,inactive,,,inactive,inactive,inactive,inactive,inactive,inactive,inactive,inactive,inactive,inactive,inactive,inactive,inactive,6.77% (inactive)
O=C(Cl)C(Cl)(Cl)Cl,inactive,inactive,inactive,inactive,,,inactive,inactive,inactive,,inactive,inactive,inactive,inactive,,inactive,inactive,inactive,inactive,1.29% (inactive)
CCC1(c2ccccc2)CCC(=O)NC1=O (stereo unspecified),inactive,inactive,inactive,inactive,,,inactive,inactive,inactive,inactive,inactive,inactive,inactive,inactive,inactive,inactive,inactive,inactive,,-2.24% (inactive)
